Bioassay records deposited in PubChem BioAssay by National Center for Advancing Translational Sciences (NCATS).
Only some compounds are listed: those with a hit (about 7.5% of all), similar ones and a draw of the others.
KinaseGlo FLuc: Counterscreen for Luciferase (Kinase-Glo TM) Inhibition; Luciferin 4-monooxygenase (Photuris pensylvanica), Q27757; Kinase-Glo luciferase, ATP luminescence, 8 min; Potency, µM (series often up to 38.3 µM), for inactives: at the highest dose activity change, negative = inhibition, actives largely listed as inhibitors; actives 0.28% (n = 200,000); AID 1379, 2008; also: % is scaled to controls: 0 for no effect and ±100 for the full control effect; nearly all actives have a fitted effect of over 60% in size
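Compounds were added to a substrate mix at pH 7.2 (50 mM imidazole, 10 uM ATP, within the enzyme's linear range), followed by Kinase-Glo detection reagent; luminescence was measured after 8 minutes at ambient temperature.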
SMN2 splice enh: qHTS Assay for Enhancers of SMN2 Splice Variant Expression. HEK293 SMN2-luciferase splicing reporter, luminescence, 30-36 h. Potency, µM (doses to about 46.1 µM), without a hit: top-dose activity change, positive = activation, hits mostly activators. actives 2.8% (n = 210,000). AID 1458, 2008; also: % of control where 0% means no effect; nearly all actives have a fitted effect of over 55% in size
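HEK293 cells carry an SMN2 […]–luciferase reporter in which exon 7 inclusion puts luciferase in frame. Cells were plated 10-12 h before compound addition, then incubated 30-36 h at 37C. ONE-Glo luminescence was read; sodium butyrate at 4.5 mM final served as control.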
FLuc modulator: qHTS profiling assay for firefly luciferase inhibitor/activator using purifed enzyme and Km concentrations of substrates (counterscreen for miR-21 project) | Luciferin 4-monooxygenase (Photinus pyralis), P08659 | purified FLuc, Km substrates, luminescence inhibition | Potency, µM (titrated, usually from 57.5 µM), without a hit: at the highest dose activity change, negative = inhibition, usual class: inhibitors | actives 6.9% (n = 360,000) | AID 588342, 2011;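 also: plate controls were vehicle for no effect and reference inhibitor for full effect; nearly all actives have a fitted effect of over 55% in size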
Target sequence (P08659 whole entry, looked up): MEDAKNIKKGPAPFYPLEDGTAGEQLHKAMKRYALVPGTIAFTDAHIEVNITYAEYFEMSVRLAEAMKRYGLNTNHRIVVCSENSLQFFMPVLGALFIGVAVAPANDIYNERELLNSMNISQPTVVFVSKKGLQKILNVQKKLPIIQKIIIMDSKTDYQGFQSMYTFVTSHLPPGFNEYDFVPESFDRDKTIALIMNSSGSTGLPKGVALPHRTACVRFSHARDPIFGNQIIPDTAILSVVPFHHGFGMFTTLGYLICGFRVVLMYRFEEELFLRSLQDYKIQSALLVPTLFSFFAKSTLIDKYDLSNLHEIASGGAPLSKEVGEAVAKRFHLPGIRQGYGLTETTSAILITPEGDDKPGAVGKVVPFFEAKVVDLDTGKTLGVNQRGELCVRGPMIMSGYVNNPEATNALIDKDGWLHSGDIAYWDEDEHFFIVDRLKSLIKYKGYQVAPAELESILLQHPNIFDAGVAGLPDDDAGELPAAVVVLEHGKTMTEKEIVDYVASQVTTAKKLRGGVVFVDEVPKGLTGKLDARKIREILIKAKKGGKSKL
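Purified P. pyralis luciferase, 10 nM final, with Km-level 10 uM D-luciferin and 10 uM ATP in 50 mM Tris acetate pH 7.5, 10 mM Mg acetate, 0.01% Tween-20, 0.05% BSA; 6-point qHTS titration about 60 µM downward; luminescence read.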
Rab9 promoter act: qHTS Assay for Rab9 Promoter Activators; Huh7 Rab9 promoter-luciferase reporter, luminescence, 24 h; Potency, µM (highest dose often 9.22 µM), for inactives: at the highest dose activation, negative = inhibition, hits mostly activators; actives 2.8% (n = 320,000); also: % of control where 0% means no effect; nearly all actives have a fitted effect of over 60% in size
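Promoter activation is measured as luciferase luminescence in Huh7 cells stably transfected with a Rab9 promoter–luciferase construct, following 24 h compound exposure at 37 °C and 10 min reagent incubation at ambient temperature.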
NPC1 promoter act: qHTS Assay for NPC1 Promoter Activators | Huh7 NPC1 promoter luciferase reporter, 24 h | Potency, µM (series often up to 9.22 µM), without a hit: at the highest dose activation, actives largely listed as activators | actives 2.4% (n = 320,000) | AID 485313, 2010; also: % of control where 0% means no effect; nearly all actives have a fitted effect of over 60% in size
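Luminescence read-out of NPC1 promoter-driven luciferase in stably transfected Huh7 cells; compounds delivered in DMSO and left 24 h at 37C, 5% CO2, qHTS titration format.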
ELG1 genotoxic: qHTS screen for small molecules that induce genotoxicity in human embryonic kidney (HEK293T) cells expressing luciferase-tagged ELG1; HEK293T ELG1-luciferase reporter, luminescence, 16 h; Potency, µM (doses to about 46 µM), for the others: top-dose activity change, positive = activation, hits mostly activators; actives 1.3% (n = 330,000); AID 504466, 2011; also: % of control where 0% means no effect; nearly all actives have a fitted effect of over 60% in size
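Genotoxic stress is detected as increased luminescence from luciferase-tagged ELG1 in HEK293T cells, measured with ONE-Glo after a 16 hr treatment at 37 °C.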
An asterisk follows results filed as active; ? = inconclusive; nt = no result shown. Calls follow the shape of the dose curve; as a rule, active = well fitted curve in the direction sought with a large enough effect; inconclusive = small, poorly fitted or top-dose-only effect, or another doubt; inactive = no such curve, though single readings can be large; an effect the other way counts as inactive or inconclusive. Potency is read from the fitted curve at half-maximal effect.

SMILES	KinaseGlo FLuc	SMN2 splice enh	FLuc modulator	Rab9 promoter act	NPC1 promoter act	ELG1 genotoxic
CCc1ccc(NC(=O)c2ccc3c(c2)N(Cc2ccc(C)cc2)CCS3)cc1	nt	25µM*	?	nt	nt	nt
CCCN1C(C(=O)c2ccccc2)=C(OC(=O)C(C)(C)C)c2ccccc2S1(=O)=O	nt	-67%	-1%	nt	nt	nt
CCOc1ccc(-c2cc(NC(=O)Nc3ccccc3Cl)c(C(=O)OC)s2)cc1	nt	29%	8.5µM*	nt	nt	nt
O=C(Cc1c(F)cccc1Cl)NNC(=O)c1cccs1	nt	nt	nt	nt	nt	3%
O=C(/C=C/c1cccc(F)c1)N1CCc2ccccc21	?	2.5µM*	0.85µM*	0.63µM*	1.1µM*	1.8µM*
COc1ccc(/C=N/c2nc3ccccc3n2C)cc1OC	?	-21%	0.76µM*	-4%	1%	-3%
CCCn1cnc2cc(NCc3ccccn3)ccc21	-5%	13µM*	12µM*	3.2µM*	3.2µM*	?
O=C(Nc1nnc(SCC(=O)N2CCCCC2)s1)c1ccccc1F	nt	nt	24µM*	17%	12%	10%
Cc1ccc(-n2ncc(C(=O)NCCCN3CCCCC3)c2C2CCN(C(=O)OC(C)(C)C)CC2)cc1	nt	nt	-6%	nt	nt	nt
CCn1c(COc2ccccc2C)nc2ccccc21	-11%	?	11µM*	25%	28%	?
CCOc1ccccc1NC(=O)COC(=O)C12CC3CC(CC(O)(C3)C1)C2	nt	nt	11µM*	-3%	-1%	-2%
CCOC(=O)c1cccc(NC(=O)c2cc3ccccn3n2)c1	nt	nt	3µM*	nt	nt	nt
COc1ccc(Nc2nc(-c3ccc(OC)cc3)c(CCC(=O)O)s2)cc1	nt	nt	?	-8%	-5%	3%
O=C1N/C(=N\N=C\c2ccccn2)SC1Cc1cccc(SC(F)F)c1 (stereo unspecified)	-2%	-81%	15µM*	-10%	-1%	10%
COc1ccc2c(=O)c(CC(=O)O)coc2c1	-1%	4%	nt	nt	nt	nt
COc1ccccc1S(=O)(=O)Nc1cccc(-c2nnc3n2CCCCC3)c1	6%	-3%	1%	-10%	-3%	-1%
CCC(Sc1ncnc2c1nnn2-c1ccc(F)cc1)C(=O)OC (stereo unspecified)	-3%	7%	5.4µM*	?	?	?
Cc1ccc(C)c(-c2nc3ccc(N)cc3[nH]2)c1	-9%	16%	?	-1%	-3%	?
CCN(CC)C(=O)CSc1ncnc2c1nnn2-c1ccc(F)cc1	0%	-10%	13µM*	-2%	-1%	2%
COc1ccc(C2CC(=O)c3cc(-c4nc(-c5cccc([N+](=O)[O-])c5)cs4)c(=O)n(-c4cccc(C)c4)c3C2)cc1 (stereo unspecified)	nt	-6%	4%	nt	nt	nt
Fc1ccc(-c2cn3ccccc3n2)cc1	nt	nt	2.7µM*	0.56µM*	0.71µM*	?
COc1ccc(Cc2nc3c4cnn(-c5ccccc5F)c4ncn3n2)cc1	nt	3%	?	nt	nt	nt
Cn1cccc1C(=O)NC(=O)COC(=O)c1ccccc1O	-8%	35µM*	0%	-1%	11%	3%
NC(=O)c1ccccc1N/C=C/C(=O)c1ccco1	-19%	11µM*	9.5µM*	3.2µM*	?	5.2µM*
Cc1ccc(-c2cc3ccccc3nc2N2CCCC2)cc1	2%	-32%	-2%	0%	-3%	-2%
SMILES	KinaseGlo FLuc	SMN2 splice enh	FLuc modulator	Rab9 promoter act	NPC1 promoter act	ELG1 genotoxic
CCc1ccc(C(=O)NC2CCCCC2)s1	-1%	13µM*	12µM*	2.2µM*	2.5µM*	39%
COc1cc(OC)cc(-c2cc3nc(C)c(CCC(=O)NCc4ccc(Cl)cc4)c(C)n3n2)c1	nt	-12%	0%	nt	nt	nt
Cc1ccc(C)c(NC(=O)Nc2csc3c2CCCC3)c1	nt	-11%	0%	nt	nt	nt
O=C1N/C(=N\N=C\c2ccc3ncccc3c2)SC1Cc1ccc(SC(F)F)cc1 (stereo unspecified)	-3%	13µM*	0.54µM*	?	?	?
COc1ccc(CNCCSc2nnnn2-c2ccccc2)cc1	nt	nt	-7%	nt	nt	nt
COc1ccc(Cn2ccnc2SCC(=O)Nc2cc(C(F)(F)F)ccc2Cl)cc1	nt	nt	-4%	nt	nt	nt
COc1cc(/C=N/N=C2/NC(=O)C(Cc3ccccc3)S2)ccc1O (stereo unspecified)	-4%	66%	2.4µM*	-2%	7%	25%
CC1=NN2C(=N)/C(=C\c3cc(C)n(-c4ccccc4)c3C)C(=O)N=C2S1	10%	-34%	4.8µM*	5%	11%	7%
Cc1ccc(CCNC(=O)CCSCc2ccccc2Cl)cc1	nt	nt	-20%	nt	nt	nt
COC(=O)Nc1nnc(/C=C/c2ccccc2)s1	-5%	20µM*	5.4µM*	22%	19%	?
COc1cc(/C=N/NC(=O)c2ccc(CSc3nc4ccccc4[nH]3)cc2)cc(OC)c1OC	-1%	?	?	1%	1%	-18%
Cn1c(CCc2nc3ccccc3[nH]2)nnc1SCC#N	2%	nt	-1%	8%	-10%	-9%
CC1(C)CC(=O)C(N=Nc2cccc([N+](=O)[O-])c2)=C(O)C1	nt	nt	11µM*	20%	0%	18µM*
O=C(COC(=O)C12CC3CC(CC(O)(C3)C1)C2)NCCc1ccc(Cl)cc1	1%	-14%	-6%	-1%	-3%	4%
CC(C)(O)C(=O)N=Nc1c(O)[nH]c2ccccc12	-11%	?	?	?	?	?
Cc1cccc(NS(=O)(=O)c2nnc(NC(=O)CC(C)C)s2)c1	nt	nt	1%	0%	0%	-2%
COc1ccccc1NC(=O)c1oc2ccccc2c1NC(=O)Cc1cccs1	nt	-8%	-19%	nt	nt	nt
